The values below come from paper PMC13494018.

Unmarked numbers belong to inactive results. No rule for the calls is given here.

The assay concerns the target VTCN1, Q7Z7D3.

VTCN1, Q7Z7D3, sequence (Q7Z7D3 whole entry): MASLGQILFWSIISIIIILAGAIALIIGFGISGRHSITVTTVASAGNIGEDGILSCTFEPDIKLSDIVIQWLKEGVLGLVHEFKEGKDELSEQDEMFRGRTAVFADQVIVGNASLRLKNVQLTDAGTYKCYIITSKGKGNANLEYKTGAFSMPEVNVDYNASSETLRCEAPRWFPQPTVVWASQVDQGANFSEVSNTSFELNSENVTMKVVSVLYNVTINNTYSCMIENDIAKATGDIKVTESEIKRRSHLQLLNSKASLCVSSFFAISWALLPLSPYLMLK

B1: design_599_7ce25d4d-e004-4b84-a16f-baf856d943ab_219_dldesign_0_cycle1_af2pred (protein)
chain: MDPAELAAAKQAEAEAIIAETKAKAEKYIEEAKKSKKYVEALQYVGRAEVLLDSTVSYLTKNVGPEAGEKAQEIADKTVKEGFEIVKK
On to B1, for which the “binding in a display sort” value was “not found”.

B2: design_599_7ce25d4d-e004-4b84-a16f-baf856d943ab_451_dldesign_0_cycle1_af2pred (protein)
chain: EKITAVNEAEAYLEALKHAAEVLTKIDPSLKPEAEKAIKEGEKLVKEAKEGNAETAKKAAEEIRKLLKEVIELGKKAKA
For B2, the “binding in a display sort” value was “not found”.

B3: design_599_7ce25d4d-e004-4b84-a16f-baf856d943ab_928_dldesign_0_cycle1_af2pred (protein)
chain: AAAKEEAEKRAKKALEEGEKAAKEIEKSNAEEARKIAKEFREKAKELVADPEASPEEKKALAEGAQKAYEAAAEKEAKE
For B3, the “binding in a display sort” value is “not found”.

B4: design_599_7ce25d4d-e004-4b84-a16f-baf856d943ab_1128_dldesign_0_cycle1_af2pred (protein)
chain: MLSKEASEVIKKAVKAAKKVAEAGKKLGIGEKAKKEAAKKVEEVADAVVESLEKGKEAAEKFAKEAEVLAKLAKA
As to B4, the “binding in a display sort” value was “not found”.

B5: design_599_7ce25d4d-e004-4b84-a16f-baf856d943ab_358_dldesign_0_cycle1_af2pred (protein)
chain: HMKYIELLDRINKVSKELQEAYKEASKDPENKPKVEELAKEASELRDKGYDEPEKAEEYLKKMEELAKEMKKLAKE
For the molecule B5, the “binding in a display sort” value is “not found”.

B6: design_599_7ce25d4d-e004-4b84-a16f-baf856d943ab_441_dldesign_0_cycle1_af2pred (protein)
chain: GKKEEAEKKMKKAYEKMKKLAEEAGKAKDPKEAYEYLLKIEEVGAEAINYAAKIGDKETAREAAKKYRELFREAVKKAQAAGKA
As for B6, the “binding in a display sort” value is “not found”.

B7: design_599_7ce25d4d-e004-4b84-a16f-baf856d943ab_1040_dldesign_0_cycle1_af2pred (protein)
chain: EKLKERYKAAAKNLEKAAESKDKNEAKALIGRAEALALNASADPAAPEIAKLADEALEAVYKDLEKGKELAKKAAEKAKEAAA
For the molecule B7, the “binding in a display sort” value was “not found”.

B8: design_599_7ce25d4d-e004-4b84-a16f-baf856d943ab_347_dldesign_0_cycle1_af2pred (protein)
chain: AEAEKAKATADAKKEAKAFAEEAKKKAEEASKGTPEDVKKERDKVAAEFDKKIAEAAGNPEAAAAYAEARHEAKAEYDLAYVKAK
For B8, the “binding in a display sort” value is “not found”.

B9: design_599_7ce25d4d-e004-4b84-a16f-baf856d943ab_929_dldesign_0_cycle1_af2pred (protein)
chain: GLDAVTDALAEAFYASREIEKIDPELGKELLEYAKELAKKAIAGTPEAAKKLAEEIKKKTEEKLKEAEEKAKKE
For B9, the “binding in a display sort” value was “not found”.

B10: design_599_7ce25d4d-e004-4b84-a16f-baf856d943ab_519_dldesign_0_cycle1_af2pred (protein)
chain: MEAALEALKKAAAEAANLVYDAADIGAEEAEKAAKEAIKKIKDTATPELAPLAKEYAEKLGKTAERLIENNKYGEELKK
As to B10, the “binding in a display sort” value is “not found”.

B11: design_599_7ce25d4d-e004-4b84-a16f-baf856d943ab_284_dldesign_0_cycle1_af2pred (protein)
chain: AEVEAFKAAAEKYYKKAKEYFEKAKKTGSKSLYLKGASYAELALHNLENAAKAAAAKDPAEGAKLQKELKETKEELDKLYEEARKAAV
Consider B11, for which the “binding in a display sort” value is “binds (active)”.

B12: design_599_7ce25d4d-e004-4b84-a16f-baf856d943ab_748_dldesign_0_cycle1_af2pred (protein)
chain: SKEEIKKQSELMKKATRYVKEAGKAAKVLGEEGKKKVEEMVKLRDQAADSDVETAKKLTEEIEKEAEEVIKKAEEKEK
As for B12, the “binding in a display sort” value was “not found”.

B13: design_599_7ce25d4d-e004-4b84-a16f-baf856d943ab_506_dldesign_0_cycle1_af2pred (protein)
chain: MEEEKKAIEEAKERAKEIAEKAVKEAKKAKTPKEISEAIREMVRKLRELVKEVREKYSEETAEKVKEIAAKERLKAVDEIAAAK
On to B13, for which the “binding in a display sort” value was “not found”.

B14: design_599_7ce25d4d-e004-4b84-a16f-baf856d943ab_845_dldesign_0_cycle1_af2pred (protein)
chain: NELEKAAKAAEAVAKALRAAAEAGPTPESLAAVEALAKEAAKVDEAAADIARAAVAAARADPARAAEALRRGARIAKRLAEDYKKAI
As to B14, the “binding in a display sort” value was “not found”.

B15: design_599_7ce25d4d-e004-4b84-a16f-baf856d943ab_360_dldesign_0_cycle1_af2pred (protein)
chain: TAAITEARDAAVEARGDVELAKAKNAKAEEYEKAAKKAEEAKKKLKEVLETVELSEEERETAERMIEAMERAAEEARKLAKEKK
As to B15, the “binding in a display sort” value is “not found”.

B16: design_599_7ce25d4d-e004-4b84-a16f-baf856d943ab_718_dldesign_0_cycle1_af2pred (protein)
chain: SELTEKVNKEADELRKRAREIGETARRLAEEAAKHDPAAAEEIRRLASLSIQKLFEGDEEEAERYWEEAVALAKAAVA
As to B16, the “binding in a display sort” value is “not found”.

B17: design_599_7ce25d4d-e004-4b84-a16f-baf856d943ab_290_dldesign_0_cycle1_af2pred (protein)
chain: SEARRERLRAEAEEAIEKLKEAAKQAFEAGNGEAALVAVRAAARARRLLADPATVEEGLRVAKEGLEKAEKLLKE
On to B17, for which the “binding in a display sort” value was “not found”.

B18: design_599_7ce25d4d-e004-4b84-a16f-baf856d943ab_173_dldesign_0_cycle1_af2pred (protein)
chain: SEAEKVIEEARKKAEEAREFIKKIREEGGNPEAAELALQALSHFKAAEALAKSGENLESAKKHLEEGKKLLEEAKELYE
In the case of B18, the “binding in a display sort” value is “not found”.

B19: design_599_7ce25d4d-e004-4b84-a16f-baf856d943ab_378_dldesign_0_cycle1_af2pred (protein)
chain: AAAAILAATDAEVAAILAKGAEEIAKAAKEEGPEAAKKVATEVLEKANDVIAEGGVKAGLSAKEISARINAAQKEVRAIAEKAIEAAA
With B19, the “binding in a display sort” value is “not found”.
